Rab9 prom act – Rab9 promoter activation. Huh7 Rab9 promoter-luciferase reporter, luminescence, 24 h. Potency, µM (highest dose often 9.22 µM), without a hit: top-dose activation, negative = inhibition, most hits filed as activators. hit rate 2.8% among 320,000. AID 485297; also: % of control where 0% means no effect; nearly all actives have a fitted effect of over 60% in size
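Quantitative HTS format; Huh7 Rab9-luciferase reporter cells (1500/well) receive compound 2 h post-plating, incubate 24 h at 37 °C, then get luciferase reagent for 10 min before luminescence reading.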
ELG1 genotoxic – inducers of genotoxicity in HEK293T ELG1-luciferase cells; HEK293T ELG1-luciferase reporter, luminescence, 16 h; Potency, µM (titrated, usually from 46 µM), for the others: at the highest dose activity change, positive = activation, actives largely listed as activators; hit rate 1.3% among 330,000; also: % of control where 0% means no effect; nearly all actives have a fitted effect of over 60% in size
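Luminescence read-out: rising ELG1-luciferase signal, reflecting elevated ELG1 protein under genetic stress, flags genotoxic compounds. Cells were treated for 16 hr at 37 °C before ONE-Glo detection.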
SMN2 splice enh – increases expression of the SMN2 splice variant; Potency, µM (highest dose often 46.1 µM), for the others: at the top dose activity change, positive = activation, hits mostly activators; hit rate 2.8% among 210,000; HEK293 SMN2-luciferase splicing reporter, luminescence, 30-36 h; AID 1458; also: % of control where 0% means no effect; nearly all actives have a fitted effect of over 55% in size
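HEK293 cells carry an SMN2 […]–luciferase reporter in which exon 7 inclusion puts luciferase in frame. Cells were plated 10-12 h before compound addition, then incubated 30-36 h at 37C. ONE-Glo luminescence was read; sodium butyrate at 4.5 mM final served as control.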
FLuc counter – counter-screen for miR-21 project: firefly luciferase inhibitors or activators; hit rate 6.9% among 360,000; P08659; Potency, µM (highest dose often 57.5 µM), for inactives: top-dose activity change, negative = inhibition, hits mostly inhibitors; purified FLuc, Km substrates, luminescence inhibition; AID 588342;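 also: plate controls were vehicle for no effect and reference inhibitor for full effect; nearly all actives have a fitted effect of over 55% in size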
Target sequence (P08659 whole entry, looked up): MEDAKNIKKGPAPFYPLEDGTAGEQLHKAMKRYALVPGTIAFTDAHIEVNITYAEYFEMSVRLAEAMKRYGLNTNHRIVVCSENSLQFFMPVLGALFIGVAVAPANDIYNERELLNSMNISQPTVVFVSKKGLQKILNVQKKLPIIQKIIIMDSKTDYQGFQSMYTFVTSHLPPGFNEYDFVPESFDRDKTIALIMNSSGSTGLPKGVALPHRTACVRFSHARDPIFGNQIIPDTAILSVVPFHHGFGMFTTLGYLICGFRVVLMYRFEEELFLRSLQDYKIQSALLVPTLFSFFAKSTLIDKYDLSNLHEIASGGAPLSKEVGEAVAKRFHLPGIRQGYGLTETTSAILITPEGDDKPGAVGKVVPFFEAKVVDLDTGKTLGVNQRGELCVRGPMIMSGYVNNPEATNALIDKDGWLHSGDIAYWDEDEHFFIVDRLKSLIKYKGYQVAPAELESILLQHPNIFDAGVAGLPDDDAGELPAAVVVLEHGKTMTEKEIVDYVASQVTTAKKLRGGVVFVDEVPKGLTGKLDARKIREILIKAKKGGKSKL
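Purified P. pyralis luciferase (10nM final) with 10uM D-luciferin and 10uM ATP (Km levels) in 50mM Tris acetate pH 7.5, 10mM Mg acetate, 0.01% Tween-20, 0.05% BSA; qHTS 6-point titration, ~60 µM downward; luminescence read.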
NPC1 prom act – activators of NPC1 promoter | AID 485313 | Huh7 NPC1 promoter luciferase reporter, 24 h | hit rate 2.4% among 320,000 | Potency, µM (series often up to 9.22 µM), for the others: at the top dose activation, actives largely listed as activators; also: % of control where 0% means no effect; nearly all actives have a fitted effect of over 60% in size
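NPC1 promoter–luciferase Huh7 cells; 24 h compound; luminescence.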
* hit, by the source's call; ? = inconclusive; / = not tested or not shown; [ ] = another dose, or the depositor's remark. Sampled rows, rich in hits. Any-hit rate of the full collection: about 7.5%. Calls follow the shape of the dose curve; as a rule, active = well fitted curve in the direction sought with a large enough effect; inconclusive = small, poorly fitted or top-dose-only effect, or another doubt; inactive = no such curve, though single readings can be large; an effect the other way counts as inactive or inconclusive. Potency is read from the fitted curve at half-maximal effect.

SMILES	Rab9 prom act	ELG1 genotoxic	SMN2 splice enh	FLuc counter	NPC1 prom act
Cn1ccnc1SCc1ccc([N+](=O)[O-])cc1	0.8%	0.2%	5.4%	-4.3%	1.1%
CN(CC(=O)Nc1ccccc1Br)C(=O)CNC(=O)c1ccc(Oc2ccccc2)cc1	1.7%	-0.5%	/	15.1µM*	18.0%
O=S(=O)(c1ccc(-c2cn3ccccc3n2)cc1)N1CCOCC1	2.1%	10.7%	-43.0%	?	2.6%
CC(Cc1ccco1)NC(=O)c1ccc(C(F)(F)F)cc1 (configuration not stated)	1µM*	8.2µM*	/	6.75µM*	0.708µM*
Cc1cccc(C(=O)N=c2sccn2C)c1[N+](=O)[O-]	?	10.3µM*	/	15.1µM*	2.82µM*
COc1cc2ncc(-c3ccccc3)nc2cc1OC	/	/	28.2µM*	/	/
CCOc1ccc(/C=N/N(C)c2ccccc2)cc1OC	3.16µM*	4.61µM*	25.1µM*	4.78µM*	?
Cc1nc(/C(N)=N/OC(=O)c2ccc(Cl)cc2)c(C(F)(F)F)o1	-3.0%	2.9%	/	7.57µM*	-5.1%
O=C(CSc1nc2ccc(Cl)cc2o1)NCc1ccc2c(c1)OCO2	0.7%	-1.0%	-2.2%	2.1%	14.2%
Oc1ccc(Cl)cc1N=Cc1sc2ccccc2c1Cl	0.8%	28.7%	-17.0%	-17.1%	1.8%
COc1cccc(CN2CCNC(=O)C2CC(=O)NCc2cc(C(C)C)no2)c1 (configuration not stated)	-8.1%	-0.1%	/	0.5%	0.3%
Cc1cc(NCCCn2ccnc2)n2ncc(-c3ccc(Cl)cc3)c2n1	0.562µM*	?	4.5%	0.953µM*	0.447µM*
COc1ccc(NC(=O)Nc2nnc(-c3ccco3)s2)cc1	1.26µM*	?	/	?	0.891µM*
O=C(NCCCNc1ccc(C(F)(F)F)cc1[N+](=O)[O-])c1cc(F)c(F)cc1Cl	-7.7%	-4.4%	-29.4%	-7.5%	-2.7%
Cc1c(C(=O)N2CCOCC2)oc2ccc(S(=O)(=O)N3CCCC3)cc12	0.0158µM*	/	1.7%	-5.5%	?
COc1ccc(CNC(=O)CN2C(=O)CSc3ccc(S(=O)(=O)N4CCOCC4)cc32)c(OC)c1	4.0%	1.3%	/	-0.4%	5.4%
CCc1ccc(NC(=O)CCC(=O)c2ccccc2)cc1	-6.5%	3.1%	/	13.5µM*	-0.1%
CCOc1ccccc1NC(=O)C1CCCN(c2ncnc3onc(-c4ccc(F)cc4)c23)C1 (configuration not stated)	/	/	/	-7.9%	/
C/C(=N\NC(=O)c1ccn(C)n1)c1ccco1	2.51µM*	16.4µM*	/	16.9µM*	?
O=c1oc2ccccc2cc1-c1nc(-c2cccs2)no1	/	/	/	0.601µM*	/
N#Cc1cccc(N=c2ssnc2Cl)c1	-4.2%	-0.3%	-18.0%	19µM*	0.8%
COc1ccc(OCc2cc(C(=O)N[C@H]3CCCCNC3=O)no2)c(Cl)c1	?	?	/	10.7µM*	?
CN1CCN(c2ccc(-c3cccc(NC(=O)COc4ccccc4)c3)nn2)CC1	1.58µM*	2.59µM*	/	1.51µM*	1.58µM*
CCC(C)N(C(=O)COC(=O)CNC(=O)c1sc2ccccc2c1Cl)C1CCS(=O)(=O)C1 (configuration not stated)	-1.6%	11.3%	/	21.3µM*	5.6%
COc1ccc2nc(NC(=O)c3ccc(-c4cccc([N+](=O)[O-])c4)o3)sc2c1	6.9%	4.5%	-13.6%	-5.3%	0.6%
SMILES	Rab9 prom act	ELG1 genotoxic	SMN2 splice enh	FLuc counter	NPC1 prom act
Cc1cc(C)n(-c2nc(NC(C)(C)C)nc(NC(C)(C)C)n2)n1	-4.5%	-4.3%	-48.9%	-0.2%	-1.3%
Cc1nc(C)c(-c2csc(Nc3ccc(C(=O)O)c(O)c3)n2)s1	4.0%	-4.0%	/	12µM*	-1.9%
Cc1ccc(S(=O)(=O)N(C)CC(=O)Nc2ccc(C)cn2)cc1	?	13.3%	/	-17.7%	-2.1%
N#C/C(=C\c1ccc(OC(=O)c2cccs2)cc1)c1nc2ccccc2[nH]1	17.3%	?	11.2µM*	?	17.6%
Cc1ccc(C)n1-c1ccc(N2CCOCC2)cc1	-12.1%	11.3%	20.6%	3.1%	0.6%
COc1ccccc1N=C(C)C1=C(O)CSC1=O	-25.3%	6.6%	-12.3%	0.1%	-3.9%
CCCc1ccc(OCC(=O)Nc2sc(C(=O)OCC)c(C)c2C(=O)OCC)cc1	/	/	-0.9%	-0.3%	/
Fc1ccc(N2CCN(c3nc4ccccc4c4nc(-c5ccccc5)nn34)CC2)cc1	/	/	-4.3%	0.8%	/
CC1(C)OCC(CSC2=C(SCC3COC(C)(C)O3)C(=O)c3ncccc3C2=O)O1 (configuration not stated)	/	/	-32.1%	/	/
CCC(OC(=O)c1ccco1)C(=O)NC1CCCC1 (configuration not stated)	9.6%	1.5%	/	1.8%	0.5%
CC1=NN(c2ccc(Br)cc2)C(=O)/C1=C/c1ccc(-c2ccccc2C(=O)O)o1	-1.5%	-2.9%	/	26.9µM*	-0.5%
O=[N+]([O-])c1ccccc1S(=O)(=O)N1CCCc2ccccc21	5.5%	3.3%	/	-16.5%	0.1%
COc1cc(/C=C2\SC(c3ccc(C)cc3)=NC2=O)ccc1O	-10.0%	?	20.3%	2.69µM*	-2.2%
O=c1c2c3c(sc2nc(NCCO)n1Cc1ccco1)CCCCC3	13.0%	17.2%	40.6%	15.1µM*	13.8%
CCCc1cc(=O)oc2cc(OCC(=O)NCCCn3ccnc3)c(Cl)cc12	-3.6%	-0.2%	/	2.5%	-5.7%
COCCCn1c(SCC(=O)n2c(C)c(C)c3ccccc32)nnc1-c1ccoc1C	17.3%	18.4µM*	-10.1%	4.6%	1.0%
CCN1C(=O)/C(=C\C=C2/C=CC=CN2CC)SC1=S	1.41µM*	20.6µM*	5.62µM*	3.79µM*	1.58µM*
CSc1nnc(-c2ccc(Cl)cc2Cl)o1	?	?	15.6%	12µM*	?
CCc1ccc(NC(=O)CCc2c(C)nn(-c3ccc(N4CCCCC4)nn3)c2C)cc1	?	13.4%	/	12µM*	?
N/C(=N\OC(=O)c1cccc(F)c1)c1ccccn1	1.58µM*	?	/	1.07µM*	3.55µM*
Cc1ccccc1CSc1nnc(C)n1N	7.5%	2.6%	/	-2.0%	-1.3%
COC(=O)/C(=N/Nc1ccccc1OC)N1CCCc2ccccc21	-0.5%	-2.7%	/	1.3%	-4.6%
Cc1nnc(NC(=O)CSc2nnc(CC(=O)Nc3ccccc3C)n2C)s1	15.5%	2.6%	/	2.1%	-1.4%
Cc1ccc2nc(/C(C#N)=C/c3ccc(-c4cccc(Cl)c4)o3)[nH]c2c1	/	/	-1.3%	-17.4%	/
O=C(Nc1ccc(F)cc1)c1ccccc1	?	?	19.1%	23.9µM*	?

Bioassay records as filed in PubChem.
